Screening data as filed in PubChem.
697 NFkB inh – inhibitors of PMA/ionomycin-induced NF-kB reporter, 697 cells, primary screen, B-cell NF-kB inhibitor project, cell-based, luminescence, uHTS | inhibition, % at 4 µM | AID 435022, 2010 | 697 B-cell NF-kB luciferase reporter, 16 h | 330,000 compounds, 0.33% hits; in the data active = inhibition above about 35%
Jurkat NFkB inh – inhibitors of induced NF-kB luciferase reporter, primary screen, TCR NF-kB activation inhibitor project, cell-based, luminescence, uHTS; inhibition, % at 4 µM; Jurkat, PMA/ionomycin-induced NF-kB luciferase reporter; 330,000 compounds, 0.53% hits; in the data active = inhibition above about 50%
Gli-Sufu block – Gli-Sufu pathway antagonists, primary screen, luciferase luminescence, Sufu-KO-LIGHT cells, uHTS. inhibition, % at 5 µM. AID 588413, 2011. Sufu-KO-LIGHT fibroblasts, Gli luciferase reporter luminescence. 340,000 compounds, 0.74% hits;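 active = inhibition above about 55%, limit read from the data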
TAG inh – inhibitors of triacylglycerol accumulation, primary screen, cell-based, uHTS, fluorescence, H9c2; H9c2 cells, Nile Red lipid (TAG) fluorescence; cells loaded with 200 µM oleic acid; inhibition, % at 12.5 µM; 230,000 compounds, 0.66% hits; AID 651582, 2012;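 active = pattern-corrected inhibition of lipid staining of at least 50% with the nuclear-stain viability signal not falling by more than 50%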
H9c2 protect – cardioprotection against H2O2-induced cell death, primary screen, uHTS, H9c2 cells, ATPLite luminescence | 360,000 compounds, 0.63% hits | H9c2 cardiomyocytes, H2O2 injury protection, 2 h | protection from H2O2 cell death, % at 20 µM;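 active = compounds giving at least 50% protection of heart cells from peroxide-induced death in the single-dose screen, raw or plate-pattern-corrected value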
COUP-TFII inh – NR2F2 transcriptional activity inhibitors, primary screen, cell-based, luciferase reporter, HEK293T, luminescence; COUP transcription factor 2 (Homo sapiens), P24468; HEK293T NGFI-A luciferase reporter; inhibition, % at 8.6 µM; 370,000 compounds, 0.7% hits;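 active = inhibition above a per-plate cutoff, mean inhibition of test wells between control levels plus 3 SD, cut at about 38% in these data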;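 note: cells cotransfected with COUP-TFII expression vector driving the NGFI-A reporter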
Target sequence (P24468 whole entry, looked up): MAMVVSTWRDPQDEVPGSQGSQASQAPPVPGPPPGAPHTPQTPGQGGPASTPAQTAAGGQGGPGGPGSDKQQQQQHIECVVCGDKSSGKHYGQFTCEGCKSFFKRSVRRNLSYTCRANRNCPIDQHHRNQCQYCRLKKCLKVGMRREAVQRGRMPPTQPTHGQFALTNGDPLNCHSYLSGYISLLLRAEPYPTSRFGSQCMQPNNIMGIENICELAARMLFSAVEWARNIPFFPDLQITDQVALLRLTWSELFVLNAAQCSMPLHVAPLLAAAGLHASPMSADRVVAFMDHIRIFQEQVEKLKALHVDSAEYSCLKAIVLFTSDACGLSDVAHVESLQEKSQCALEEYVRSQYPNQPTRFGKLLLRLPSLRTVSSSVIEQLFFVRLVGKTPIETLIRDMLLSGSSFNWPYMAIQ
TAG conf – triacylglycerol accumulation inhibitors, retest, confirmation, cell-based, single concentration, Nile Red fluorescence, H9c2 | shares compounds with TAG inh | H9c2 lipid accumulation; cells loaded with 200 µM oleic acid | inhibition, % at 12.5 µM | 990 compounds, 71% hits | AID 651629, 2012;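 active = mean inhibition across replicates of 40% or more; inactive = mean inhibition below 40%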
Large screens that a line does not name were inactive (follow-up assays come after a bar, where shown). Most compounds without a hit are left out; they make up all but 2.6% or so of the library.

CN(C)C(=O)NCCCC#Cc1ccccc1	none (no result: 697 NFkB inh, Jurkat NFkB inh, Gli-Sufu block, TAG inh, H9c2 protect)
CC(C)C[C@H]1CNC(=S)N1CC1CCCN1C[C@H](CC(C)C)N1C[C@H](CC(C)C)N(CCc2ccccc2)C1=S (stereo partly drawn)	TAG inh 74 (no result: 697 NFkB inh, Jurkat NFkB inh) | TAG conf 82
COc1cc(-c2coc3c(C(=O)NCc4ccc(C(F)(F)F)cc4)cccc23)ccc1O	TAG inh 54 (no result: 697 NFkB inh, Jurkat NFkB inh, Gli-Sufu block) | TAG conf inactive
CSc1ccc(/C=C/C(=O)c2ccc(NC(=O)C(C)C)cc2)cc1	none
CCOC(=O)c1sc2nc(N3CCOCC3)c3c(c2c1N)CC(C(C)C)OC3 (stereo not drawn)	none
O=C(Nc1cccc(S(=O)(=O)N2CCCC2)c1)c1ccco1	none
N/C(=N\c1nc2ccccc2o1)NC(=O)c1ccc(F)cc1	TAG inh 66 | TAG conf 45
COC(=O)C[C@H]1CC[C@@H]2[C@H](COc3ccc(NC(=O)C(C)C)cc3C(=O)N2C)O1	none (no result: 697 NFkB inh, Jurkat NFkB inh, Gli-Sufu block, TAG inh, H9c2 protect)
C=CCOC(=O)N[C@H](c1ccc2ccccc2c1)[C@H](C)/C=C/CC(=O)OC	none (no result: 697 NFkB inh, Jurkat NFkB inh, Gli-Sufu block, TAG inh, H9c2 protect)
COC(=O)C1=C(C)N(C)C(=NCc2ccc3c(c2)OCO3)NC1c1ccc(Cl)cc1 (stereo not drawn)	none (no result: 697 NFkB inh, Jurkat NFkB inh, Gli-Sufu block, TAG inh, H9c2 protect)
O=C(N[C@H](C(=O)N1CCC[C@H]1C(=O)NCCc1ccccc1Cl)C1CCCCC1)c1ccc(Cl)c(Cl)c1	none (no result: 697 NFkB inh, Jurkat NFkB inh, Gli-Sufu block, TAG inh, H9c2 protect)
COc1ccc(CC(N)c2csc(NC(=O)NCc3ccccc3)n2)cc1 (stereo not drawn)	TAG inh 53 (no result: 697 NFkB inh, Jurkat NFkB inh, Gli-Sufu block) | TAG conf 42
Cc1cc(NC(=O)CSc2nc(-c3ccco3)cc(C(F)(F)F)n2)no1	TAG inh 66 | TAG conf 58
COc1cc(NC(=O)c2ccco2)c(OC)cc1NC(=O)CCC(=O)Nc1cccc(C)c1C	TAG inh 56 | TAG conf 52
COc1cc(-c2noc(C)c2C#Cc2ccc(N)cc2)cc(OC)c1OC	TAG inh 57 | TAG conf 47
Cc1cc(C(=O)CSc2nnc(NCc3ccccc3)s2)c(C)n1C	TAG inh 51 | TAG conf inactive
CCOC(=O)c1c(C)[nH]c(C(=O)OCC(=O)NCCc2ccc(OCC)c(OCC)c2)c1C	TAG inh 57 | TAG conf 63
COc1ccc(N=C2C(=Nc3ccc(OC)cc3)N(c3ccc(OC)cc3)C(=S)N2C(=O)c2ccc(OC)cc2)cc1	TAG inh 54 | TAG conf 99
O=C(Nc1cccc(F)c1)OCCN1CCCC12CCC(c1ccccc1)CC2 (stereo not drawn)	none (no result: 697 NFkB inh, Jurkat NFkB inh, Gli-Sufu block, TAG inh, H9c2 protect)
O=[N+]([O-])c1cc2cccnc2c2ncccc12	none
CC(SC(C)C(=O)NN=Cc1cccc(Cl)c1)C(=O)NN=Cc1cccc(Cl)c1 (stereo not drawn)	none (no result: 697 NFkB inh, Jurkat NFkB inh)
Cc1cc(NC(=O)CSc2nc(-c3cccs3)nc3ccccc23)no1	TAG inh 78 | TAG conf 73
O=C(CSc1nc2ccccc2nc1N1CCOCC1)NCc1ccc(Cl)cc1Cl	none (no result: 697 NFkB inh, Jurkat NFkB inh, Gli-Sufu block, TAG inh, H9c2 protect)
Cc1ccc(-c2ccc(/C=C3\SC(N4CCOCC4)=NC3=O)o2)cc1	none
NC(Cc1ccc(C(F)(F)F)cc1)c1csc(Nc2nncc3ccccc23)n1 (stereo not drawn)	TAG inh 52 (no result: 697 NFkB inh, Jurkat NFkB inh, Gli-Sufu block) | TAG conf 68
O=C(NCC(c1ccc(F)cc1)N1CCOCC1)c1ccc([N+](=O)[O-])o1 (stereo not drawn)	TAG inh 51 | TAG conf 76
CN(C)CCCn1c(SCC(=O)Nc2nc(-c3cccc(Br)c3)cs2)nc2ccccc2c1=O	TAG inh 79 | TAG conf 67
Cc1ccccc1CN1CCc2c(OCC(=O)N3CCCc4ccccc43)cccc2C1=O	none (no result: 697 NFkB inh, Jurkat NFkB inh, TAG inh)
CC(C)(C)c1cc(NC(=O)C2(C)CCN2C(=O)C2(c3ccccc3)CCCC2)no1 (stereo not drawn)	TAG inh 53 (no result: 697 NFkB inh, Jurkat NFkB inh, Gli-Sufu block) | TAG conf inactive
O=c1nc(N/N=C/C=C/c2ccccc2)cn[nH]1	TAG inh 64 | TAG conf inactive
Cc1cccc(Cn2cc(COC(=O)NCCc3ccccc3)nn2)c1	none (no result: 697 NFkB inh, Jurkat NFkB inh, Gli-Sufu block, TAG inh, H9c2 protect)
CC(C)C[C@H](CO)N(Cc1ccccc1)S(=O)(=O)N(Cc1ccccc1)[C@@H](CO)CC(C)C	TAG inh 56 | TAG conf 46
Oc1ccc(C[C@H]2CN([C@@H](Cc3ccccc3)CN3CCC[C@@H]3CN3C(=S)NC[C@@H]3Cc3ccccc3)C(=S)N2CC2CCCCC2)cc1	none (no result: 697 NFkB inh, Jurkat NFkB inh, Gli-Sufu block, TAG inh)
COc1ccc(C(F)(F)F)cc1NC(=O)C(OC(=O)CNC(=O)c1ccccc1)c1ccccc1 (stereo not drawn)	none (no result: 697 NFkB inh, Jurkat NFkB inh, Gli-Sufu block, TAG inh, H9c2 protect)
COCC(=O)Nc1sc2c(c1C(=O)OC)CCCC2	none
O=C1N=C(N2CCOCC2)S/C1=C/c1ccc(-c2ccc(F)cc2)o1	TAG inh 66 | TAG conf 42
CCN1CCN(Cc2ccc(NC(=O)c3cc(NC(=O)C(=O)c4c[nH]c5ccccc45)cc(OC)c3)cc2C(F)(F)F)CC1	TAG inh 104 | TAG conf 94
COc1ccc(-n2cc(CNC3CCN(C)CC3)c(-c3cccc(F)c3)n2)cc1	none
COCC(C)NC(=O)c1cc2cccc([N+](=O)[O-])c2[nH]1 (stereo not drawn)	none
COC(=O)[C@]12C[C@H](CC(=O)NCc3cccs3)C(=O)N(Cc3ccc(Cl)cc3Cl)C1=C[C@H](C(C)(C)C)O[C@@H]2C	none (no result: 697 NFkB inh, Jurkat NFkB inh, Gli-Sufu block, TAG inh, H9c2 protect)
CCCC[C@H](CN[C@@H](CNC)[C@H](C)CC)NCCC12CCC(CC1)C2	TAG inh 51 | TAG conf 70
Cc1nn2c(NCc3ccccn3)c3c(nc2c1-c1ccccc1)CCC3	TAG inh 61 | TAG conf 40
C[C@H]1[C@@H](OC(=O)Nc2cccc(C(F)(F)F)c2)CC[C@@]23CCCN2C(=O)CCC[C@@H]13	none (no result: 697 NFkB inh, Jurkat NFkB inh, Gli-Sufu block, TAG inh, H9c2 protect)
CCCCN1CN2Cc3cc(F)ccc3C2CS1(=O)=O (stereo not drawn)	none (no result: 697 NFkB inh, Jurkat NFkB inh, Gli-Sufu block, TAG inh, H9c2 protect)
Cc1cc(N2CCNC[C@@H]2C)ccc1N1CCS(=O)(=O)CC1	none (no result: 697 NFkB inh, Jurkat NFkB inh, Gli-Sufu block, TAG inh, H9c2 protect)
CCOc1ccccc1NC(=O)C(CC(C)C)NC(=O)C1CCCCC1 (stereo not drawn)	TAG inh 51 | TAG conf inactive
CC(=O)c1c(C)[nH]c(C(=O)OCC(=O)Nc2cc(S(=O)(=O)N3CCCC3)ccc2Cl)c1C	none (no result: TAG inh)
CCOc1ccc(NC(=O)CCN2C(=S)NC(C)(C)CC2C)cc1 (stereo not drawn)	none
FC(F)(F)c1nc(-c2ccncc2)ncc1-c1nnnn1-c1ccccc1	none
